Consider 93 compounds from publication PMC4336329 (PLoS ONE, 2015).

Each structure is given as a SMILES string. The campaign covered roughly 310,000 compounds. About 14,000 (4.5%) showed an effect of 50% or more. Effects have a minus sign here. What follows is part of a selection rich in strong results, with near analogues and random picks from the rest.
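Further: peak tail current of the secondary pulse compared with the same well before compound.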

In the assay the target is human ether-à-go-go-related gene (hERG) potassium channel (human, UniProt Q12809). The experiment in a line: primary screen, population patch clamp on CHO cells stably expressing hERG; higher = less effect of the substance.
Sequence of human ether-à-go-go-related gene (hERG) potassium channel (Q12809 whole entry, looked up): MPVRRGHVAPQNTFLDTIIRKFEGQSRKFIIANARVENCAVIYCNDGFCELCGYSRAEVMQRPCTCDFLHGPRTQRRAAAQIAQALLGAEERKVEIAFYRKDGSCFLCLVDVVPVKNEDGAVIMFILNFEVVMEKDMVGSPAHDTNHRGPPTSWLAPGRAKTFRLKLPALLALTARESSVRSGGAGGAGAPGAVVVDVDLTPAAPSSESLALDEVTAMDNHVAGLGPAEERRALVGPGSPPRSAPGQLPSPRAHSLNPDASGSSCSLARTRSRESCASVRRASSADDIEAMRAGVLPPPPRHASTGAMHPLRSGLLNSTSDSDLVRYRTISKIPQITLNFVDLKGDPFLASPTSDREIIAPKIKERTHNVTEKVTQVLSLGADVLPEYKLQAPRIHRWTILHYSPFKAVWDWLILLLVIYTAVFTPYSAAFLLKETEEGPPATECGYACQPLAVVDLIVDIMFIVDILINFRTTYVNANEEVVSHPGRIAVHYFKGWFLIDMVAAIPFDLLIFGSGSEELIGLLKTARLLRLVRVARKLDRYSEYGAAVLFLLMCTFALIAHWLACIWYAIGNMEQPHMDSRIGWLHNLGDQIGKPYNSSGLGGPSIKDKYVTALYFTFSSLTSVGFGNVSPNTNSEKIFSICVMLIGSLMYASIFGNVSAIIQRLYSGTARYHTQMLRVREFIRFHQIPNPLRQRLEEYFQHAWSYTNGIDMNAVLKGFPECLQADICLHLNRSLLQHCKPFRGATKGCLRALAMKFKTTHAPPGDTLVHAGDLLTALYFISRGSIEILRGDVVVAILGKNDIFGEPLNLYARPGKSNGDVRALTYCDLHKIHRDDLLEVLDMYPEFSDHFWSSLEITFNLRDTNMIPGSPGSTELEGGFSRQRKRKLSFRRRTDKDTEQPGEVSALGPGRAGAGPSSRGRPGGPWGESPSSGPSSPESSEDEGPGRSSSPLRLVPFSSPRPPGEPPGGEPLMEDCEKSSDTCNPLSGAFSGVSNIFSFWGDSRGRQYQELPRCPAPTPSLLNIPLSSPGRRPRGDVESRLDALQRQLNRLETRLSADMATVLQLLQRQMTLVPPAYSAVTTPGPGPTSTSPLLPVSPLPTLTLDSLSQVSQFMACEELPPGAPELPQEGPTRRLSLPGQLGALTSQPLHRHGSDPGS
For the compound `CSc1ccc(CN(C)CC(=O)NCCc2ccccc2)cc1`, the “hERG current change (%, negative = inhibition) at 10uM” value is listed as -35.5%.
With `COc1ccc(CCC(=O)NCc2cn3ccsc3n2)cc1`, the “hERG current change (%, negative = inhibition) at 10uM” value is reported as 13%.
For `C=CCN1C(=O)c2ccc(C(=O)N(C)CC(=O)Nc3c(C)cccc3C)cc2C1=O` the value was 15.4%.
As to `COc1ccc(CNC(=O)C2CCCN(S(=O)(=O)N3CC(C)CC(C)C3)C2)c(OC)c1` (stereo not drawn), the “hERG current change (%, negative = inhibition) at 10uM” value amounted to -6.97%.
For `Cl.OCCN1CCN(c2nc(NCc3ccco3)c3ccccc3n2)CC1` the value was -75.3%; for `COc1ccc(-n2c3c(cc(C#N)c2=O)C(=O)CCC3)cc1`, 29.1%; for `Cc1ccc(C(=O)N/C(=C\C=C\c2ccccc2)C(=O)NCc2ccco2)cc1`, -50.3%.
For `Cc1nnc(SCC(=O)Nc2ccc([N+](=O)[O-])cc2)n1CC1CCCO1` (stereo not drawn) the value was -55.5%; for `CCCc1ccc2oc(C(=O)N(C)CCn3ccnc3C)c(C)c2c1`, -61.4%; for `CCOC(=O)c1[nH]ncc1CN1CCN(Cc2ccc(C)cc2)C(CCO)C1` (stereo not drawn), -38.8%.
As to `CCCCCC(=O)Nc1ccc2oc(-c3cccnc3)nc2c1`, the “hERG current change (%, negative = inhibition) at 10uM” value is -6.74%.
Then `COc1ccc2c(c1)[C@H]1[C@H](CO2)[C@H](c2ccccc2)[C@]2(C)C(=O)N(CC3CCCO3)CC(=O)N12` (stereo partly drawn), with -2.94%.
Then `O=C(OCc1nnc(-c2ccccc2)o1)C1CC(=O)N(CCc2ccccc2)C1` (stereo not drawn), with -31%; and `Oc1ccccc1N1CCN(c2ncnc3scc(-c4ccccc4)c23)CC1`, with 4.04%.
For `O=C(Cn1ncc2c3ccccc3n(Cc3ccc(Cl)cc3)c2c1=O)NCCCN1CCCC1=O` the value was -34.5%; for `CNS(=O)(=O)c1ccc2c3c(cccc13)C(=O)N2`, 9.73%.
On to `CCOC(=O)c1ccc(N=Cc2nc3ccccc3n2C)cc1`, for which the “hERG current change (%, negative = inhibition) at 10uM” value worked out at 7.61%.
For `O=C(CN(C1CCCCC1)S(=O)(=O)c1ccc(F)cc1)NCc1ccncc1` the value was -41.9%.
For the compound `COc1cccc(CC2(CO)CCN(Cc3cnc(-c4cccc(C)c4)nc3)CC2)c1`, the “hERG current change (%, negative = inhibition) at 10uM” value is listed as -19.9%.
For `CC1Cc2ccccc2N1C(=O)COC(=O)CNC(=O)c1ccc(Br)o1` (stereo not drawn) the value was -60.2%; for `Cc1ccc(CNC(=O)C2CCC(=O)N(CCc3ccc(Cl)cc3)C2)s1` (stereo not drawn), -69.4%.
Then `CCOc1ccc(CNC(=O)CCCn2ccc3cc(S(=O)(=O)N4CCCC4)ccc32)cc1`, with -32.7%.
On to `CC(C)[C@H](NC(=O)[C@H]1N2C(=O)c3ccccc3C2SC1(C)C)C(=O)NCc1ccco1` (stereo partly drawn), for which the “hERG current change (%, negative = inhibition) at 10uM” value was 2.21%.
Then `CC(=O)c1c(C)oc2ccc(NS(=O)(=O)c3ccc(F)cc3C)cc12`, with -13.8%; and `N#CCSc1nnc(COc2cccc3ccccc23)n1-c1cccc(Cl)c1`, with 8.77%; and `Cn1cc(Br)c(C(=O)Nc2c(F)c(F)c(F)c(F)c2F)n1`, with -6.6%.
As for `CCc1ccc(CCC(=O)Nc2ccc(C)c(C)c2)o1`, the “hERG current change (%, negative = inhibition) at 10uM” value is listed as -20.8%.
As for `CCOC(=O)c1ccoc1CSCc1ccc(C(=O)OC)o1`, the “hERG current change (%, negative = inhibition) at 10uM” value is listed as 5.24%.
Regarding `COCCCn1c(=O)c2sccc2n2c(CCCC(=O)N(C)Cc3ccco3)nnc12`, the “hERG current change (%, negative = inhibition) at 10uM” value came to -22.8%.
Then `O=C(Nc1c2c(nc3ccccc13)CCCC2)c1cccc([N+](=O)[O-])c1`, with -5.85%.
In the case of `Fc1cccc(NC(=S)Nc2ccc(Br)cc2)c1`, the “hERG current change (%, negative = inhibition) at 10uM” value turned out to be 10.3%.
Then `O=C(c1cc([N+](=O)[O-])ccc1N1CCCC1)N1CCCC1`, with -0.904%; and `COCCC(=O)N1CCC(Oc2ccc(C(=O)N3CCC(N(C)C)C3)cc2)CC1` (stereo not drawn), with 20.7%.
Consider `C[C@]12CCC(OC(=O)CCC(=O)O)CC1=CCC1C2CC[C@]2(C)C(=O)CCC12` (stereo partly drawn), for which the “hERG current change (%, negative = inhibition) at 10uM” value is 11.5%.
For `O=C(N/C(=C\c1ccccc1)C(=O)N1CCOCC1)c1cccc(Br)c1` the value was 18.8%.
`CCOC(=O)N/N=C/C(Cl)=C/c1ccccc1`: the “hERG current change (%, negative = inhibition) at 10uM” value worked out at 0.407%.
Then `O=C(NCCCN1CCCC1=O)c1cc(NS(=O)(=O)c2ccc(F)cc2)cc(NS(=O)(=O)c2ccc(F)cc2)c1`, with -4.88%.
Then `COc1ccccc1C1(CCN=Cc2ccc(N(C)C)cc2)CCOC(C)(C)C1` (stereo not drawn), with -2.03%.
Then `CCOC(=O)c1ccc(NC(=O)CCCN2C(=O)NC3(CCCC3)C2=O)cc1`, with -3.62%; and `COc1ccc(-c2nc(CN3CCN(Cc4cccc(Cl)c4)CC3)c(C)o2)cc1`, with -33.1%.
For the compound `Brc1ccccc1-c1nc(-c2ccccc2)no1`, the “hERG current change (%, negative = inhibition) at 10uM” value is listed as 5.04%.
Turning to `CCN(Cc1ccccc1)C(=O)C(C)OC(=O)c1cc(S(=O)(=O)Nc2c(C)n(C)n(-c3ccccc3)c2=O)ccc1C` (stereo not drawn), the “hERG current change (%, negative = inhibition) at 10uM” value is -19.3%.
Then `O=C(NCc1ccco1)C1CCN(C(=O)c2ccc([N+](=O)[O-])cc2)CC1`, with -53%; and `COc1ccc(N2CCN(C(=O)Cc3ccc(OC)c(OC)c3)CC2)cc1`, with 6.38%.
For `Cc1cccc(C)c1NC(=O)CN(C)C(=O)c1cccc(NS(=O)(=O)c2ccccc2)c1` the value was -4.78%; for `CCc1nc(SCC(=O)NCc2ccco2)c2c(=O)n(C)c(=O)n(C)c2n1`, -0.832%.
Then `O=C(Nc1ccccc1C(F)(F)F)c1cc(S(=O)(=O)N2CCC3(CC2)OCCO3)ccc1F`, with -17.1%; and `COc1ccccc1C(=O)NNC(=O)C1CC=CCC1` (stereo not drawn), with 18.7%.
Turning to `Cc1cc2nc3n(c2cc1C)CC1CC(C(=O)NCC2CC2)N(C)C31` (stereo not drawn), the “hERG current change (%, negative = inhibition) at 10uM” value was -1.83%.
For the compound `N#CC(C#N)C(c1ccsc1)c1c(-c2ccccc2)[nH][nH]c1=O` (stereo not drawn), the “hERG current change (%, negative = inhibition) at 10uM” value is -3.36%.
`Cc1cccc(C(=O)Oc2ccccc2/C=N/NC(=O)c2ccc(NC(=O)C(C)(C)C)cc2)c1`: the “hERG current change (%, negative = inhibition) at 10uM” value was found to be -4.88%.
Then `CCOC(=O)N1CCN(C(=O)/C(=C/c2ccc(N(C)C)cc2)NC(=O)c2ccccc2)CC1`, with -45.6%; and `NC(=S)N1CCCc2ccccc21`, with -3.03%; and `Cc1cc(C)cc(C(=O)NC(CC(N)=O)c2ccc(NCC3CC3)c([N+](=O)[O-])c2)c1` (stereo not drawn), with -30.4%.
Consider `CCC(C)(C)n1nnnc1C(c1cc2ccc(OC)cc2[nH]c1=O)N1CCc2ccccc2C1` (stereo not drawn), for which the “hERG current change (%, negative = inhibition) at 10uM” value is recorded as -27.9%.
For the compound `COc1ccc(-c2cn[nH]c2-c2ccc(OCc3ccc([N+](=O)[O-])cc3)cc2O)cc1`, the “hERG current change (%, negative = inhibition) at 10uM” value was -9.1%.
For `Cc1cccc(-c2nc(CN3CCN(Cc4cccc(F)c4)CC3)c(C)o2)c1` the value was -47%.
`O=C(c1cc(C2CC2)nc2ccccc12)N1N=C(C(F)F)CC1(O)C(F)F` (stereo not drawn): the “hERG current change (%, negative = inhibition) at 10uM” value is recorded as -18.3%.
Then `O=[N+]([O-])c1ccc(N2CCN(c3ccc(O)cc3)CC2)cn1`, with -52.8%.
Regarding `Cc1ccc(Cn2c(=O)n(Cc3ccco3)c(=O)c3ccccc32)cc1`, the “hERG current change (%, negative = inhibition) at 10uM” value is listed as 16.3%.
As to `CCN(CC)CCN1C(=O)c2ccccc2NC1c1ccc(C)cc1` (stereo not drawn), the “hERG current change (%, negative = inhibition) at 10uM” value is given as -66.1%.
For `COc1ccc(CNC(=O)c2cc(S(=O)(=O)N3CCCC3)cn2C)cc1` the value was 13.2%; for `Cc1sc2nc(C3CC3)nc(N3CCN(C(=O)c4ccc(F)cc4)CC3)c2c1C.Cl`, -69.8%.
In the case of `COc1ccc2c(c1)CCc1c(C(=O)N3CCCC3)noc1-2`, the “hERG current change (%, negative = inhibition) at 10uM” value is listed as -7.79%.
Then `Cc1cccc(OCc2nnc(SCC(=O)O)n2Cc2ccccc2)c1`, with 28.1%.
For `CC1(C)CC(=O)C(C=NCCN2CCN(C(=S)Nc3cccc(Cl)c3)CC2)=C(O)C1` the value was -66.3%.
For `COc1ccc(Cn2nnnc2C(c2cc3cc(C)ccc3[nH]c2=O)N2CCOCC2)cc1` (stereo not drawn), the “hERG current change (%, negative = inhibition) at 10uM” value is given as -50.2%.
As for `CC(C)(C)[C@H]1CCC(=O)N([C@H](CSc2ccc(Br)cc2)Cc2ccccc2)CC1`, the “hERG current change (%, negative = inhibition) at 10uM” value was 4.84%.
Then `CCc1sc(C(=O)N2CCN(CC(=O)Nc3cccc(F)c3)CC2)cc1C`, with -65%.
For the compound `COc1cc(CN2CCc3ccc(NC(=O)CCc4ccccc4OC)cc3C2)ccc1O`, the “hERG current change (%, negative = inhibition) at 10uM” value turned out to be -37.3%.
Then `CCc1ccc(NC(=O)CSC2=C(C#N)C(c3ccco3)C3=C(CCCC3=O)N2)cc1` (stereo not drawn), with -1.71%.
For `CCCCCOc1ccc(C)cc1CN(CCCl)CCCl.Cl` the value was 13.1%.
As to `Cc1cccn2c(=O)c(/C=C(\C#N)S(=O)(=O)c3ccc(Cl)cc3)c(N3CCC(C(N)=O)CC3)nc12`, the “hERG current change (%, negative = inhibition) at 10uM” value was -77.8%.
Then `CN(c1ccc(OC(=O)CC2OC(=O)c3ccccc32)cc1)S(=O)(=O)c1ccccc1` (stereo not drawn), with -8.52%; and `CC(C)(C)c1ccc(Cn2c(=O)cnc3ccccc32)cc1`, with -4.85%; and `Cc1ccc(N2CCN(C(=O)c3cccs3)CC2)c(C)c1`, with -10.6%.
Turning to `Cc1cc(C)nc(N2CCC(C(=O)Nc3ccc4c(c3)CCC4)CC2)n1`, the “hERG current change (%, negative = inhibition) at 10uM” value is 17.3%.
With `N#Cc1cnc(SCC(=O)N2CCCC2)nc1N`, the “hERG current change (%, negative = inhibition) at 10uM” value was 13.1%.
For the compound `O=C1C=C(c2ccc(Cl)cc2)C(=O)N1Nc1ccccc1`, the “hERG current change (%, negative = inhibition) at 10uM” value is listed as 13.1%.
With `C=CCc1ccccc1OCC(O)CN1CCN(c2ccccc2OC)CC1.Cl` (stereo not drawn), the “hERG current change (%, negative = inhibition) at 10uM” value is recorded as -75.2%.
Then `Cc1ccc(S(=O)(=O)N(C)CC(=O)N2CCN(Cc3ccc4c(c3)OCO4)CC2)cc1`, with -66.6%.
In the case of `CC(C)(C)N1[C@@H](CC(=O)O)c2cc(C(F)(F)F)ccc2S1(=O)=O`, the “hERG current change (%, negative = inhibition) at 10uM” value is on record as 11.2%.
For `CC(=O)Nc1ccc(C(=O)NCCN2CCOCC2)cc1` the value was 15.8%; for `COc1ccc(-c2nc(CN3CCC(C(=O)NC4CC4)CC3)c(C)o2)cc1OC`, -12.8%.
Consider `c1ccc(-c2ccc(-c3ccncn3)cc2)cc1`, for which the “hERG current change (%, negative = inhibition) at 10uM” value is on record as 23.6%.
Take `O=C(c1ccccc1)N1CCN(c2ccc([N+](=O)[O-])c(NCc3cccnc3)c2)CC1`: the “hERG current change (%, negative = inhibition) at 10uM” value is given as -69.7%.
For `CCc1nnc(NC(=O)CCC(=O)NC2CCCCC2)s1` the value was 15.8%; for `CCOC(=O)C1CCCN(C(=O)/C=C/c2ccc(Cl)cc2)C1` (stereo not drawn), -59.9%.
For `C=CCC(=O)NC1CCCc2c1cnn2-c1cc(F)cc(F)c1` (stereo not drawn), the “hERG current change (%, negative = inhibition) at 10uM” value is recorded as -75.7%.
Take `Cc1cc(OCC#N)nc(N)n1`: the “hERG current change (%, negative = inhibition) at 10uM” value was 3.69%.
Take `Cl.O=C1CC2(CCCC2)CC(=O)N1CCCCN1CCN(c2ncccn2)CC1`: the “hERG current change (%, negative = inhibition) at 10uM” value is listed as -35.9%.
For `CN(c1ccc(O)cc1)S(=O)(=O)c1ccc2ccccc2c1`, the “hERG current change (%, negative = inhibition) at 10uM” value was -12.8%.
Regarding `COc1ccccc1CN1C[C@@H]2C[C@@H](c3cccc(C)c3)N3CCC[C@@]23C1=O`, the “hERG current change (%, negative = inhibition) at 10uM” value is listed as -37%.
